In article PMC4336329 (PLoS ONE, 2015):
Hit rate of the full screen: of about 310,000 compounds, about 14,000 (4.5%) showed an effect of 50% or more. Effects have a minus sign here. For the sample, strong results were picked, then their nearest neighbours and some compounds at random.

target: human ether-à-go-go-related gene (hERG) potassium channel (human, UniProt Q12809); experiment: primary screen, population patch clamp on CHO cells stably expressing hERG; higher = less effect of the substance
Sequence (Q12809 whole entry, looked up): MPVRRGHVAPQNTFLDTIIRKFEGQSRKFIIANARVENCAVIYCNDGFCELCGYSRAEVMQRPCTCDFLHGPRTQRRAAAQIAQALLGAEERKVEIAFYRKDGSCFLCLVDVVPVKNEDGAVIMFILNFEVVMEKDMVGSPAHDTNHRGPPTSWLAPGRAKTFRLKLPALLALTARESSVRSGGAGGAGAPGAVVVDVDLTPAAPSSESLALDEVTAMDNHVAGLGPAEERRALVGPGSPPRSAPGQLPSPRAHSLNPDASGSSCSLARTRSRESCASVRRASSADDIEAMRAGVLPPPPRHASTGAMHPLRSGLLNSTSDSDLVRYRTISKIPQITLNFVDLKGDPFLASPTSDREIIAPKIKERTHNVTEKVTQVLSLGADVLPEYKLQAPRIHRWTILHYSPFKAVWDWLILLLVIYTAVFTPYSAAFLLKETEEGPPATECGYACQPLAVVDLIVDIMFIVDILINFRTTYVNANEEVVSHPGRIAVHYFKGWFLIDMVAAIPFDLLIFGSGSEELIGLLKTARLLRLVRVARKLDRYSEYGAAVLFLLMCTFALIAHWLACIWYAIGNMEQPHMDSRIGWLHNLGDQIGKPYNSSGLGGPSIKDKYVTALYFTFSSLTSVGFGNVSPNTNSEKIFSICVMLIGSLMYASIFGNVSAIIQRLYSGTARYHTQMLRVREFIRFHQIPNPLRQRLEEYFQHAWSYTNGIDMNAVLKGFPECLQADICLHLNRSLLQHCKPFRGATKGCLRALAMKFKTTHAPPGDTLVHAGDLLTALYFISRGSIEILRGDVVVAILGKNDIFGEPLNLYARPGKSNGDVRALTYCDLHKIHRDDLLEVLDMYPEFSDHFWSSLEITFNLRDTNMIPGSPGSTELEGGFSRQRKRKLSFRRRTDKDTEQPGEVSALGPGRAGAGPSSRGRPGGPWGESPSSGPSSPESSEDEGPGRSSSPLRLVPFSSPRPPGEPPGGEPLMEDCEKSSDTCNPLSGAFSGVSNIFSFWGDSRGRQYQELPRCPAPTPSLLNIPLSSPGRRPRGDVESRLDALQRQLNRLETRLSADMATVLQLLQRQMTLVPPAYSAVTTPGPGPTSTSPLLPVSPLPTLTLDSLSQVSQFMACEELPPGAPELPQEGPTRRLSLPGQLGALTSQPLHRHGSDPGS
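Further: peak tail current of the secondary pulse compared with the same well before compound.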

Compound	hERG current change (%, negative = inhibition) at 10uM
CCc1ccc(-c2nc(CS(=O)CC(=O)NC3CCCCCC3)c(C)o2)cc1 (centres unmarked)	-7.44%
CCCOc1cccc(-c2cc(C(=O)N/N=C/c3ccccn3)c3ccccc3n2)c1	0.224%
COc1ccc(CC(=O)NC(c2ccccc2)c2ccc(C)cc2)c(OC)c1 (centres unmarked)	11.3%
COc1ccc(NC(=O)c2oc3ccc(S(=O)(=O)N4CCOCC4)cc3c2C)cc1	3.58%
CC(C)(C)CNC(CO)C12CC3CC(CC(C3)C1)C2.Cl (centres unmarked)	-4.3%
COc1ccc(-n2cc(-c3ccc(Br)cc3)[nH]c2=S)cc1	18%
Cc1csc(=O)n1CCC(=O)OCc1nnc(-c2ccccc2)o1	-8.45%
COCC(C)n1c(C)cc(C(=O)CN2C(=O)NC3(CCCCC3C)C2=O)c1C (centres unmarked)	-8.29%
CC(=O)N1CCN(c2nnc(-c3ccccc3)c3ccccc23)CC1	3.22%
CCOC(=O)C1(CCc2ccccc2)CCN(Cc2csc(C(C)=O)c2)CC1	-74.8%
NC(=O)c1oc2ccc(Cl)cc2c1NC(=O)CN1CCOCC1	-9.08%
COc1ccccc1-n1cnc2c(c1=O)c1nc3ccccc3nc1n2-c1ccc(C)cc1	-19.7%
CCOC(=O)CC(NCc1ccc(OC)c(OCC)c1)c1ccc(C)cc1.Cl (centres unmarked)	-39%
CN(C)CCCC1Sc2ccccc2Sc2ccccc21.O=C(O)C(=O)O (centres unmarked)	-56.1%
O=C(CN1CCOCC1)N/N=C/c1ccccc1	-14.4%
CC1CCCCN1CCCNC(=O)C1CCN(c2nc3ccccc3o2)CC1 (centres unmarked)	-1.61%
CS(=O)(=O)c1ccc(C(=O)NCC(c2ccco2)N2CCCCC2)cc1 (centres unmarked)	18%
COCCNc1ccc([N+](=O)[O-])cc1C(=O)Nc1cccc(C)n1	-62.7%
O=C(NCCc1nc2ccccc2[nH]1)/C(=C/c1ccco1)NC(=O)c1ccco1	-17.3%
CCOC(=O)c1c(NC(=S)Nc2ccccc2)sc2c1CCN(CCc1ccccc1)C2	-64.1%
CC(=O)Nc1ccc(NC(=O)c2cc[n+]([O-])cc2)cc1	25.2%

Compound	hERG current change (%, negative = inhibition) at 10uM
COc1ccccc1N1CCN(Cc2nc(N)nc(Nc3ccc(C)cc3)n2)CC1	-50.3%
CCCc1cc(=O)[nH]c(SCC(=O)Nc2nonc2C)n1	4.4%
Cc1noc(C)c1CSCC(=O)N(CCC(C)C)c1c(N)n(Cc2ccccc2)c(=O)[nH]c1=O	21.4%
Cc1ccc(-n2c(SCC(=O)Nc3ccc4c(c3)OCO4)nnc2-c2ccccn2)cc1	4.28%
Cc1cc(/C=C2/C(=N)N3C(=NC2=O)SN=C3S(C)(=O)=O)c(C)n1-c1ccc(F)cc1	47.6%
O=C(O)CCC(=O)NC1CCCCC1	6.89%
COCCn1c(Cc2ccccc2)nnc1SCC(=O)N(C)C	14.3%
CCOc1ccc(NCc2cccn2-c2nnc(N3CCC(C(=O)NCCCN4CCCCC4C)CC3)s2)cc1 (centres unmarked)	-53.8%
Cc1occc1C(=O)NNC(=O)c1ccccc1F	13%
Cc1ccc(C(=O)N2CCN(c3ccc([N+](=O)[O-])cc3-n3cccc3)CC2)cc1	-56.4%
CCOC(=O)C1(CCOc2ccccc2)CCN(CC2CC2)CC1	-47.4%
O=C(NCCCN1CCOCC1)/C(=C/c1cccnc1)NC(=O)c1ccccc1	-25%
COc1ccc(OC)c(S(=O)(=O)n2ccnc2C)c1	0.0552%
O=C(N/N=C/c1cccnc1)c1ccc(NC(=O)c2cccc(Cl)c2)cc1	15.3%
CN1CCN(Cc2cc(=O)oc3cc4c(cc23)CCC4)CC1	-8.2%
CCOc1ccccc1N(CC(=O)NC(C)(C)C)C(=O)CCC(=O)Nc1nccs1	-4.92%
COC(=O)c1ccc(NC(=S)N(Cc2cccnc2)Cc2ccco2)cc1	-29.1%
CCCCN(CC)CCNC(=O)c1cc2c(C)nc3ccccc3c2o1	-53.5%
C/C(CC(=O)Nc1ccc2c(c1)OCCO2)=N\NC(=O)Cc1ccc(Cl)cc1	11.2%
CC(OC(=O)c1cc(S(=O)(=O)N2CCOCC2)ccc1Br)C(=O)N1CCOCC1 (centres unmarked)	-12%
CCCC(=O)N1CCCC(C(=O)c2ccc(OC)c(OC)c2)C1 (centres unmarked)	12.7%

Compound	hERG current change (%, negative = inhibition) at 10uM
Nc1nnnn1/N=C\c1ccc(Cl)c([N+](=O)[O-])c1	3.26%
Cc1ccc(S(=O)(=O)N(CC2CO2)c2ccccc2[N+](=O)[O-])cc1 (centres unmarked)	13.1%
CCCCOC(=O)C(C)Sc1n[nH]c(=O)[nH]c1=O (centres unmarked)	-5.93%
COc1ccc(NC(=S)NCCSc2ccc(C)cc2)c(OC)c1	5.2%
O=C(CN1N=C(c2ccc(Cl)cc2)CCC1=O)NCc1cccnc1	-26.4%
CC1CCN(CCCNC(=O)C2CCC(CNS(=O)(=O)c3ccccc3)CC2)CC1 (centres unmarked)	5.02%
COc1ccccc1CNC(=O)c1cc(C)nn1-c1ccccc1	1.87%
O=C(c1cccc(Cl)c1)N1CCN(c2ccc(N3CCOCC3)nn2)CC1	-34.8%
Cc1cc(C)c(C)c(S(=O)(=O)NCc2ccc(C(=O)N3CCN(C)CC3)cc2)c1C	-4.7%
C/C(Cn1nnc2ccccc21)=N\OC(=O)c1ccccc1C	-63.9%
CC(OC(=O)C1CC1)C(=O)Nc1ncc(Cl)cc1Cl (centres unmarked)	18.1%
CCCN(C(=O)c1ccccc1Cc1ccccc1)C1CCS(=O)(=O)C1 (centres unmarked)	-0.454%
O=C(O)c1ccc(NS(=O)(=O)c2ccc3c(c2)OCCCO3)cc1	4.23%
CCCCc1cn([C@@H](CCCCN)C(=O)N2CCNCC2)nn1.Cl	18.8%
CC(C)CCNc1nc(N2CCCC2)c2c(c1C#N)CCN(C)C2	-58.5%
Cc1ccc(C(=O)N2CCCN(c3nc4cc5c(cc4cc3C#N)OCO5)CC2)cc1	-0.619%
CC1CCN(CCCNC(=O)CCc2nnc3n(CCc4ccccc4)c(=O)c4ccccc4n23)CC1	-76.8%
CCCCOc1ccc(CSc2nnc(C)n2N)cc1[N+](=O)[O-]	-31.5%
N#Cc1ccc(Cn2c(-c3ccc(F)cc3)noc2=O)cc1	-17.8%
COc1ccc(NC(=O)CN2CCN(c3ccccn3)CC2)cc1Cl	-17.4%
CCN(c1ccccc1)S(=O)(=O)c1cccc(C(=O)NCC2(N(C)C)CCCCC2)c1	-60.5%

Compound	hERG current change (%, negative = inhibition) at 10uM
CN1CCN(C(=O)Nc2ccc([N+](=O)[O-])cc2)CC1	-23.8%
CCN(CC)CCCNC(=O)CSc1nc2c(c(C(F)(F)F)n1)CCc1ccccc1-2	-52.2%
O=C(c1ccc2c(c1)OCCCO2)N1CCCCC1	11.7%
Cc1nc2ccccc2c(=O)n1/N=C/c1ccccn1	-3.77%
CCN(CC)CCCNC(=O)c1csc(Nc2cccc3ccccc23)n1	-71.6%
Nn1c(SCC(=O)NC2CCS(=O)(=O)C2)nnc1-c1cccs1 (centres unmarked)	16.7%
ClC1(Cl)CC1CSc1nnc(-c2ccncc2)o1 (centres unmarked)	-16.3%
Cc1cc(N2CCN(c3cccc(C(F)(F)F)c3)CC2)n2nc(C)nc2n1	-61.9%
COc1ccc(C2c3ccc(O)cc3Oc3ncn(CCN4CCOCC4)c(=N)c32)cc1OC (centres unmarked)	-11.8%
O=C(NCCN1CCOCC1)c1sc2cc(Cl)ccc2c1Cl	-10.3%
O=S(=O)(Cc1ccccc1)N1CCn2c(nc3ccccc32)C1	9.91%
CC1CCN(C(=S)NCCc2ccccc2)CC1	-15.2%
CCCCNc1cc(C)nc(NCc2ccccc2)n1	-59%
COc1ccc(CNC(=O)c2cc(=O)c3cc(C)cc(C)c3o2)cc1	2.04%
Nc1nc(SCC(=O)Nc2ccc([N+](=O)[O-])cc2Br)n[nH]1	3.65%
COc1cc(/C=C/C(=O)O)ccc1OS(=O)(=O)c1c(C)cc(C)cc1C	-43.2%
CC(=O)N1CCN(C(=O)c2ccc(Oc3ccccc3)cc2)CC1	19.1%
CCN1CCN(CCCNC(=O)c2ccc(CS(=O)c3ccc(Br)cc3)o2)CC1 (centres unmarked)	24.5%
CCn1c(CCNC(=O)c2ccc(Cl)c(Cl)c2)nnc1SCCOc1ccc(OC)cc1	-8.77%
CC(=O)N1CCN(c2nnc(-c3ccc(C)cc3)c3ccccc23)CC1	-38.6%
